In all, about 1,500 compounds went through this assay and about 890 (59%) were called active.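 The calls were made as follows: active = inhibition of the choline-evoked signal at any tested dose together with a fitted dose-response curve; inactive = no inhibition at any dose or no curve.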 The set was probably picked from earlier hits. These entries were drawn from the full list. Potency and affinity values are given separately.
biological target: High affinity choline transporter 1 (Homo sapiens) (UniProt Q9GZV3); assay: human choline transporter blockers, potency – cell-based, 5-point CRC, membrane potential dye, dose response (AID 504840); details: HEK293-CHT, choline-induced depolarization, CHT with LV-to-AA double alanine mutation; series mostly up to 37 µM
Sequence (Q9GZV3 whole entry, looked up): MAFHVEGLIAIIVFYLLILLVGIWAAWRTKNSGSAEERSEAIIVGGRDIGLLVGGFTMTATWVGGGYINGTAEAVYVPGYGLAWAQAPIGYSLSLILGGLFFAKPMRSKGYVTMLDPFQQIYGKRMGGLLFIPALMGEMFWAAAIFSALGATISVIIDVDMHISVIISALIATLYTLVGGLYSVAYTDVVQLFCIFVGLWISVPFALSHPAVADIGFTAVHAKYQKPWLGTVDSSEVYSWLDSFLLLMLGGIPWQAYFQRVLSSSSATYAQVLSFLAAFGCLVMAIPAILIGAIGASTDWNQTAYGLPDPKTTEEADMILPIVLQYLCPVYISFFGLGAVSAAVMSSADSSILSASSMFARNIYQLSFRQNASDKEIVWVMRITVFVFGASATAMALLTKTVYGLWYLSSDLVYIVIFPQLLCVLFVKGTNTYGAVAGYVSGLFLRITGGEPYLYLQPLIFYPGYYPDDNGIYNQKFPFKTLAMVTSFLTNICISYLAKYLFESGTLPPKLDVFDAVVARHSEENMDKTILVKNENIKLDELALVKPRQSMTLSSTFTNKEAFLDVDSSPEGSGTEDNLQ

outcome, inactive:
C/C(=N\NC(=O)c1ccccc1O)C1C(=O)c2ccccc2C1=O, COC(=O)C1CN(C(=O)C(C)Oc2ccccc2Cl)c2ccccc2O1 (stereo unspecified), CC(NC(=O)Cn1nc(-c2ccccc2)c2ccccc2c1=O)c1ccccc1 (stereo unspecified), O=c1c2cc(Br)ccc2nc(-c2cccc(C(F)(F)F)c2)n1O, CCn1c(SCC(=O)N=Nc2c(O)[nH]c3ccccc23)nc2ccccc21, OC(CNCC#Cc1ccccc1)c1ccccc1 (stereo unspecified), O=C(C1CCCN(c2ncnc3c2nc2n3CCCCC2)C1)N1CCN(c2cccc(Cl)c2)CC1 (stereo unspecified), Cc1ccc(N2CCN(C(=O)C3CCCN(c4ncnc5c4nc4n5CCCCC4)C3)CC2)c(C)c1 (stereo unspecified), COc1ccc(Cl)cc1NC(=O)C1CCCN(c2ncnc3c2nc2n3CCCCC2)C1 (stereo unspecified), O=C(Nc1cc(F)ccc1F)C1CCCN(c2ncnc3c2nc2n3CCCCC2)C1 (stereo unspecified), O=C(c1cccs1)C1C(c2ccc(Br)cc2)NC(=S)NC1(O)C(F)(F)F (stereo unspecified), COc1ccc(Cl)c2sc(N(CCN(C)C)C(=O)c3ccc4c(c3)OCCO4)nc12, Cc1[nH]n(-c2ccccc2)c(=O)c1N=Nc1c(O)cc(S(=O)(=O)N(C)C)c2ccccc12, COc1cccc(N2CCN(c3ncnc4c3[nH]c3ccc(F)cc34)CC2C)c1 (stereo unspecified), COCCNc1c2c(nc3c(-c4ccccc4)c(C)nn13)CCCC2, CN1CCN(Cc2ccc(Sc3ccc(Cl)cc3)c([N+](=O)[O-])c2)CC1, CCOC(=O)N1CCN(C(=O)CCCn2c(=S)[nH]c3ccc(Br)cc3c2=O)CC1, CC1=NN(C(=O)c2ccc(Br)cc2)C(O)(C(F)(F)OC(F)(F)F)C1 (stereo unspecified), O=C(Nc1ccccc1O)c1ccccc1O, CCc1nc(NCc2ccccn2)c2oc3ccccc3c2n1, O=C1c2ccccc2C(=O)c2c(Nc3ccc(CCO)cc3)ccc(O)c21, COc1cc(C(CCN2CCCC(C)C2)c2c(OC)cc(OC)c3c(-c4ccccc4)cc(=O)oc23)cc(OC)c1OC (stereo unspecified), O=C(CCCSc1nc2ccccc2[nH]1)N1CCN(c2ccccc2)CC1, CN1CCN(c2ccc(S(=O)(=O)N3CCCCC3)cc2NC(=O)CSCc2ccccc2)CC1, Cc1cc(C)nc(SCc2cc(=O)c(OC(=O)c3ccc(S(=O)(=O)N4CCCC4)cc3)co2)n1, CC(C)[C@H](NC(=O)c1ccccc1)C(=O)OCC(=O)c1ccc2c(c1)NC(=O)CO2, O=C(CCl)N(c1ccc(Cl)cc1)c1c[nH]c2ccccc12, O=C(Nc1cc([N+](=O)[O-])ccc1O)c1cccc([N+](=O)[O-])c1, Oc1ccc(-c2nc(-c3ccc(O)c(O)c3)cs2)cc1, Cc1cccc2sc(N(CCCN(C)C)C(=O)c3ccc(Cl)s3)nc12, Cc1oc(C(=O)O)cc1COc1ccc2c3c(c(=O)oc2c1C)CCC3, O=[N+]([O-])c1ccc(O)c(/C=N/NC2=NS(=O)(=O)c3ccccc32)c1, c1cc(Nc2ncnc3sccc23)cc(-c2nnc3n2CCCCC3)c1, O=c1c2cc(NC(=S)NC3CCCCC3)ccc2nc2n1CCCCC2, CCCn1c(=O)c2c(nc3n2CCCN3CCc2ccc(OC)c(OC)c2)n(C)c1=O, O=C(NNc1ccc(C(F)(F)F)cc1[N+](=O)[O-])c1ccc(NS(=O)(=O)c2ccc(F)cc2)cc1, O=C(NNc1nc(-c2ccccc2)cs1)c1ccc(F)cc1, O=C(NCc1nc(-c2ccccc2)cs1)c1ccccc1, C=CCNC(=O)c1onc(CSc2ccc(C(C)C)cc2)c1C(=O)O, CC(=O)C(Sc1nn(C)c(=S)s1)C(=O)Nc1ccccc1 (stereo unspecified), CN1CCN(CCOCCOc2ccc(Br)cc2Cl)CC1, CCOc1cc(/C=C2\N=C(SC)SC2=O)cc([N+](=O)[O-])c1OC(C)=O, COC(=O)C(C)Sc1nc2c(c(=O)[nH]c(=O)n2C)n1CCC(C)C (stereo unspecified), O=S(=O)(Nc1nc(-c2ccccc2)cs1)c1cccc(C(F)(F)F)c1, O=C(Nc1nc(-c2ccccc2)cs1)c1ccc(=O)[nH]c1, N#Cc1ccc(C2=NC(C(F)(F)F)(C(F)(F)F)c3c(n(Cc4ccco4)c(=O)[nH]c3=O)N2)cc1, O=C(Nc1ccc(S(=O)(=O)NC2=NCCCCC2)cc1)C1COc2ccccc2O1 (stereo unspecified), O=C(CC1C(=O)NCCN1C(=O)Nc1ccccc1)Nc1cc(Cl)cc(Cl)c1 (stereo unspecified), CCCCc1cc(=O)oc2cc(O)cc(O)c12, CN1CCN(CC(=O)Nc2nc(-c3c[nH]c4ccccc34)cs2)CC1, Nc1cc(N2CCCCCC2)c2nonc2c1[N+](=O)[O-], O=C(NNc1ccc([N+](=O)[O-])cc1[N+](=O)[O-])c1ccco1, COc1ccc2c(c1)c(C(O)CN1CCC(Cc3ccccc3)CC1)c(C)n2C (stereo unspecified), CC1(C)c2cc(Cl)ccc2-n2c1cc(O)c(-c1ccccc1)c2=O, CCOC(=O)c1c(CCl)nc2ccccc2c1C, CCCCCn1c(CCNC(=O)CCC)nc2ccccc21, Cc1occc1C(=O)NNC(=S)NC(=O)COc1ccc(Cl)cc1Cl, Cc1occc1C(=O)NNS(=O)(=O)c1ccc([N+](=O)[O-])cc1, O=C(O)c1ccccc1-c1ccccc1C(=O)Nc1ccc(-c2nc3cc(Cl)ccc3o2)cc1, Cc1cccc(N2CCN(C(=O)C3CCN(c4ncnc5c4nc4n5CCCCC4)CC3)CC2C)c1 (stereo unspecified), CCn1c(SCC(=O)c2ccccc2)nnc1-c1cccs1, CCC(Sc1nnc(-c2ccc(C)c(Cl)c2)n1CC)C(=O)Nc1nccs1 (stereo unspecified), Cc1c(O)ccc(/C(Cc2ccc3ccccc3n2)=N\N)c1O, C=CCNc1nc(SCC=C)nc2ccsc12, N#C/C(=C(/O)CCl)c1nc(-c2ccccc2)cs1, O=C(c1cccc(Oc2ccc([N+](=O)[O-])cc2Cl)c1)N1CCCCC1, COc1ccc(Nc2nc3ccccc3n2C)cc1, S=C(NCc1ccccn1)Nc1ccc(Cl)cc1Cl, O=C(Nc1ccc(Br)cc1Cl)Nn1cnnc1, O=C(NCCc1ccc2c(c1)OCCO2)c1cc2ccccc2o1, COc1ccc(CN(C(=O)c2cccs2)C(C(=O)NC2CCCCC2)c2ccc3ncccc3c2)cc1 (stereo unspecified), O=C(NC1CCCCC1)C(c1ccc2ncccc2c1)N(Cc1ccc(F)cc1)C(=O)c1ccc2c(c1)OCCO2 (stereo unspecified), COc1ccc(CN(C(=O)c2ccc3c(c2)OCCO3)C(C(=O)NC2CCCCC2)c2ccc3ncccc3c2)cc1 (stereo unspecified), NC1=NC2(CCCCCC2)n2c(nc3ccccc32)N1, Cc1ccc(-c2csc3ncn(CC#N)c(=O)c23)cc1, CC1=C(C(=O)Nc2cccc(C(=O)NC3CCCC(C)C3C)c2)SCCO1 (stereo unspecified), Cc1ccc(NNC(=O)c2cccs2)cc1Cl, Cc1ccc(Nc2cc(C(=O)NCCCN3CCOCC3)c3ccccc3n2)cc1C, CCNc1nc2[nH]c(=O)c3c(c2s1)OC(N)=C(C#N)C3c1ccc(C)cc1 (stereo unspecified), Cc1noc(C)c1COC(=O)c1ccc(F)c(S(=O)(=O)N2CCCCC2)c1, CCc1nnc(NC(=O)c2cc(S(=O)(=O)N(CC)CC)ccc2Cl)s1, CC[N+]1(CC)CC2=Cc3c(ccc4ccccc34)CC2C1 (stereo unspecified), O=C(CN1CCN(Cc2ccc(Cl)cc2)CC1)N1CCc2ccccc21, CCc1ccc(NCc2nc(-c3ccccc3)no2)cc1, Cc1ccc(-c2noc(CNc3ccccc3)n2)cc1, O=C(CCCN1C(=O)CSc2ncccc21)N1CCN(c2cccc(C(F)(F)F)c2)CC1, CC(C)c1cc(C(=O)N2CCCC(CCC(=O)N3CCN(c4ccccn4)CC3)C2)no1 (stereo unspecified), COC(=O)c1ccc(C(=O)N2CCCC(Nc3ccc(C(C)C)cc3)C2)nc1 (stereo unspecified), CCN(Cc1ccncc1)C(=O)c1cc(COc2c(C)cccc2C)on1, O=C(c1cc(COc2ccc(F)cc2Cl)on1)N1CCC(c2ccncc2)CC1, CC(C)n1cnc2c(N(C)c3cccc(Cl)c3)nc(N(CCO)CCO)nc21, N#C/C(=N\Nc1ccc([N+](=O)[O-])cc1)C(N)=S, N#C/C(=N\Nc1ccc(F)cc1)C(=O)C1CC1, CC(NC(=O)C1c2ccccc2Oc2ccccc21)C1CCCO1 (stereo unspecified), CN(Cc1ccccc1)c1ccc(C(CC(N)=O)NC(=O)c2ccc(Br)cc2)cc1[N+](=O)[O-] (stereo unspecified), O=C(O)c1ccc(N2C(=O)CSC2=S)cc1, CCC(=O)Nc1cc(Cl)ccc1N1CCN(C(=O)CC)CC1, Cc1ccc(Cl)cc1N1CCN(C(=O)Cc2c(C(=O)O)[nH]c3ccc(Cl)cc23)CC1, O=C(CCC(=O)N1CCN(c2ccccc2F)CC1)N1CCN(c2ccc(F)cc2)CC1, NC(N)=N/N=C/c1ccc(Cl)c(Cl)c1, O=C1OCCC1Sc1nc(-c2ccccc2)cs1 (stereo unspecified), Cc1csc(C(C#N)C(=O)c2cc3ccccc3o2)n1 (stereo unspecified), CC(C)n1c(=S)[nH]c2cc(C(F)(F)F)ccc21, CCCCNS(=O)(=O)c1ccc(NC(=O)c2c(-c3ccccc3Cl)noc2C)cc1, Cc1noc(NC(=O)c2c(-c3c(Cl)cccc3Cl)noc2C)c1[N+](=O)[O-], Cc1cc(C)cc(OCC(O)CN2CCC(CN3C(=O)c4cccc5cccc(c45)C3=O)CC2)c1 (stereo unspecified)

Source: PubChem BioAssay AID504840 (Johns Hopkins Ion Channel Center, 2011)
